In all, about 93,000 compounds went through this assay and about 180 (0.19%) were called active.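 How the source made its calls: active means activation above the screen mean plus 3 SD, with well images confirming the hit on visual review (cut at about 28% in these data, passing the limit was not always enough); inconclusive means activation above that limit but images do not confirm it; inactive means activation not above that limit.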 Only a selection was taken, and actives are over-represented in it overall.

A short description of the experiment: enhancers of endothelial VCAM-1 upregulation by TNFa – imaging, HUVEC, TNFa stimulus, immunofluorescence, primary screen (AID 808).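 Further: signal is the number of cytoplasmic VCAM-1 stained grains per positive cell.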 The settings on record: HUVEC TNFa-stimulated VCAM-1 immunofluorescence, high-content imaging; at 2 µM; hits give high values.
As to `COC(=O)CN1C(=O)C2(C(C(=O)OC)=C(N)Oc3ccccc32)C2=C1CC(C)(C)CC2=O` (stereo not given), the activation was 33.9% (active). Take `CNC(=O)N(C)c1nnc(C(C)(C)C)s1`: the activation was 4.6% (inactive). With `O=C(NCC(c1cccnc1)N1CCN(c2ccccc2)CC1)Oc1ccccc1` (stereo not given), the activation is 1.5% (inactive). The figure for `CCOC(=O)C(O)(c1ccc(N)c(OC)c1)C(F)(F)F` (stereo not given) is -9.7% (inactive).

For the compound `c1cncc(CNC2=NCCC2)c1`, the activation is -5.4% (inactive).

Values taken from PubChem BioAssay AID808 (Columbia University Molecular Screening Center, 2007).
